Test results: PubChem BioAssay (Tox21)
The source made the active and inactive calls. Calls come from the whole dose curve; as a rule, active = well fitted curve in the direction sought with a large enough effect in the repeat runs; inconclusive = weak or mixed curves; inactive = flat fitted curve, though single readings scatter.

Assay: qHTS assay to test for compound auto fluorescence at 460 nm (blue) in HepG2 cell free culture (AID 720685)
Settings: Cell-free culture medium, blue autofluorescence 405/460 nm; series mostly up to 91.3 µM
In short: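 Compound (23 nL) or DMSO pinned into cell-free MEM with 10% FBS; blue fluorescence read at 405/460 nm excitation/emission, expressed as auto-fluorescence equivalency to triamterene.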
% is set by controls: 0 for no effect and ±100 for the full control effect.

Row | SMILES | outcome | fluorescence, % of fluorescent control
1 | O=C(O)c1cccc(Cl)c1Cl | inactive | 
2 | Cc1c(C(=O)NCCO)[n+](=O)c2ccccc2n1[O-] | inactive | 
3 | CC(C)(C)c1cccc(O)c1 | inactive | 
4 | Cc1ccc(C=O)s1 | inactive | 
5 | CC1(C)O[C@@H]2C[C@H]3[C@@H]4CCC5=CC(=O)CC[C@]5(C)[C@@]4(F)[C@@H](O)C[C@]3(C)[C@]2(C(=O)CCl)O1 |  | 0.0173% [at 18.6 µM] (inactive)
6 | COc1nc(C)nc(NC(=O)NS(=O)(=O)c2ccccc2OCCCl)n1 | inactive | 
7 | CN1CCN(c2c(F)cc3c(=O)c(C(=O)O)cn4c3c2SCC4)CC1 | inactive | 
8 | CCCCc1ccc2nc(NC(=O)OC)[nH]c2c1 |  | -0.0558% [at 18.6 µM] (inactive)
9 | CCNCCO | inactive | 
10 | CN(C)CCOc1ccccc1Cc1ccccc1 | inactive | 
11 | Cc1cc2nc(N)sc2cc1C | inactive | 
12 | CN1CCN(c2c(F)cc3c(=O)c(C(=O)O)cn(CCF)c3c2F)CC1 | inactive | 

Assay: qHTS assay to test for compound auto fluorescence at 535 nm (green) in HepG2 cell free culture (AID 720686)
Settings: Cell-free medium, green autofluorescence 485/535 nm; series mostly up to 91.3 µM

Row | SMILES | outcome | fluorescence, % of fluorescein control
13 | CO[C@@]1(NC(=O)CSCC#N)C(=O)N2C(C(=O)O)=C(CSc3nnnn3C)CS[C@@H]21 | inactive | 
14 | Nc1ccc(Oc2ccc(N)c(N)c2)cc1 | inactive | 
15 | CCOc1ccc(NS(=O)(=O)c2ccc(N)cc2)nn1 | inactive | 
16 | C=CCCC=C | inactive | 
17 | Nc1cccc(S(=O)(=O)O)c1 | inactive | 
18 | CC(CNC1CCCCC1)OC(=O)c1ccccc1 (centres undefined) |  | -0.0274% [at 18.6 µM] (inactive)
19 | C1CCOC1 | inactive | 
20 | Cc1c(-c2ccccc2)oc2c(C(=O)OCCN3CCCCC3)cccc2c1=O |  | 0.0304% [at 18.6 µM] (inactive)
21 | CCCCC1CCC(=O)O1 (centres undefined) | inactive | 
22 | CCCN(CCC)C(=O)C(CCC(=O)O)NC(=O)c1ccccc1 (centres undefined) | inactive | 
23 | CCN(CC)CCOc1ccc(Cc2ccccc2)cc1 | inactive | 
24 | CCCCCCCCCCCCCCCCOP(=O)([O-])OCC[N+](C)(C)C | inactive | 
25 | COc1ccc2nc(NC(=O)Nc3ccccc3)sc2c1 | inactive | 
26 | O=C(O)C(=O)Cc1c[nH]c2ccccc12 | inactive | 
27 | O=C(CC(=O)C(F)(F)F)c1ccccc1 | inactive | 
28 | CCCCOc1cc(C(=O)NCCN(CC)CC)c2ccccc2n1 |  | -0.0334% [at 18.6 µM] (inactive)
29 | Cc1ncc(CO)c(CN)c1O | inactive | 
30 | CCC/C=C/CO | inactive | 

Row | SMILES | outcome | fluorescence, % of fluorescein control
31 | COC(=O)C(C)O (centres undefined) | inactive | 
32 | CCc1nnc(NS(=O)(=O)c2ccc(N)cc2)s1 | inactive | 
33 | N#Cc1ccc(C(c2ccc(C#N)cc2)n2cncn2)cc1 | inactive | 
34 | O=C(O)[C@@H](O)[C@H](O)[C@H](O)[C@@H](O)C(=O)O | inactive | 
35 | Cc1cc(S(=O)(=O)O)c(N)cc1Cl | inactive | 
36 | O=C(O)c1cccc(Cl)c1Cl | inactive | 
37 | Cc1c(C(=O)NCCO)[n+](=O)c2ccccc2n1[O-] | inactive | 
38 | CC(C)(C)c1cccc(O)c1 | inactive | 
39 | Cc1ccc(C=O)s1 | inactive | 
40 | CC1(C)O[C@@H]2C[C@H]3[C@@H]4CCC5=CC(=O)CC[C@]5(C)[C@@]4(F)[C@@H](O)C[C@]3(C)[C@]2(C(=O)CCl)O1 |  | 0.0501% [at 18.6 µM] (inactive)
41 | COc1nc(C)nc(NC(=O)NS(=O)(=O)c2ccccc2OCCCl)n1 | inactive | 
42 | CN1CCN(c2c(F)cc3c(=O)c(C(=O)O)cn4c3c2SCC4)CC1 | inactive | 
43 | CCCCc1ccc2nc(NC(=O)OC)[nH]c2c1 |  | -0.0094% [at 18.6 µM] (inactive)
44 | CCNCCO | inactive | 
45 | CN(C)CCOc1ccccc1Cc1ccccc1 | inactive | 
46 | Cc1cc2nc(N)sc2cc1C | inactive | 
47 | CN1CCN(c2c(F)cc3c(=O)c(C(=O)O)cn(CCF)c3c2F)CC1 | inactive | 

Assay: qHTS assay to test for compound auto fluorescence at 460 nm (blue) in HepG2 cells (AID 720687)
Settings: autofluorescence 405/460 nm, 1 h; series mostly up to 91.3 µM
In short: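 Cells (2,000/well in MEM with 10% FBS) attached overnight at 37 C, then were exposed to compound or DMSO for 1 hr at 37 C, 5% CO2. Fluorescence read at Ex/Em 405/460 nm, expressed as triamterene-equivalent signal.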

Row | SMILES | outcome | fluorescence, % of fluorescent control
48 | CO[C@@]1(NC(=O)CSCC#N)C(=O)N2C(C(=O)O)=C(CSc3nnnn3C)CS[C@@H]21 | inactive | 
49 | Nc1ccc(Oc2ccc(N)c(N)c2)cc1 | inactive | 
50 | CCOc1ccc(NS(=O)(=O)c2ccc(N)cc2)nn1 | inactive | 
51 | Nc1cccc(S(=O)(=O)O)c1 | inactive | 
52 | CC(CNC1CCCCC1)OC(=O)c1ccccc1 (centres undefined) |  | -0.124% [at 18.6 µM] (inactive)
53 | C1CCOC1 | inactive | 
54 | Cc1c(-c2ccccc2)oc2c(C(=O)OCCN3CCCCC3)cccc2c1=O |  | -0.0666% [at 18.6 µM] (inactive)
55 | CCCN(CCC)C(=O)C(CCC(=O)O)NC(=O)c1ccccc1 (centres undefined) | inactive | 
56 | CCCCCCCCCCCCCCCCOP(=O)([O-])OCC[N+](C)(C)C | inactive | 
57 | COc1ccc2nc(NC(=O)Nc3ccccc3)sc2c1 | inactive | 
58 | O=C(O)C(=O)Cc1c[nH]c2ccccc12 | inactive | 
59 | O=C(CC(=O)C(F)(F)F)c1ccccc1 | inactive | 
60 | CCCCOc1cc(C(=O)NCCN(CC)CC)c2ccccc2n1 |  | -0.0681% [at 18.6 µM] (inactive)
61 | Cc1ncc(CO)c(CN)c1O | inactive | 
62 | COC(=O)C(C)O (centres undefined) | inactive | 
63 | CCc1nnc(NS(=O)(=O)c2ccc(N)cc2)s1 | inactive | 
64 | O=C(O)[C@@H](O)[C@H](O)[C@H](O)[C@@H](O)C(=O)O | inactive | 
65 | Cc1cc(S(=O)(=O)O)c(N)cc1Cl | inactive | 
66 | O=C(O)c1cccc(Cl)c1Cl | inactive | 
67 | Cc1c(C(=O)NCCO)[n+](=O)c2ccccc2n1[O-] | inactive | 
68 | CC(C)(C)c1cccc(O)c1 | inactive | 
69 | Cc1ccc(C=O)s1 | inactive | 
70 | CC1(C)O[C@@H]2C[C@H]3[C@@H]4CCC5=CC(=O)CC[C@]5(C)[C@@]4(F)[C@@H](O)C[C@]3(C)[C@]2(C(=O)CCl)O1 |  | -0.0673% [at 18.6 µM] (inactive)
71 | COc1nc(C)nc(NC(=O)NS(=O)(=O)c2ccccc2OCCCl)n1 | inactive | 
72 | CCCCc1ccc2nc(NC(=O)OC)[nH]c2c1 |  | -0.0106% [at 18.6 µM] (inactive)
73 | CCNCCO | inactive | 
74 | CN1CCN(c2c(F)cc3c(=O)c(C(=O)O)cn(CCF)c3c2F)CC1 | inactive | 
